Screens: PubChem BioAssay, several laboratories
S1P4 antagonist: human S1P4 receptor antagonism. S1P4-expressing cells, antagonist mode, reporter read-out. 220,000 tested, 0.26% active. O95977. AID 1510. inhibition, % at 4.98 µM; in the data active = inhibition above about 29%
Target sequence (O95977 whole entry, looked up): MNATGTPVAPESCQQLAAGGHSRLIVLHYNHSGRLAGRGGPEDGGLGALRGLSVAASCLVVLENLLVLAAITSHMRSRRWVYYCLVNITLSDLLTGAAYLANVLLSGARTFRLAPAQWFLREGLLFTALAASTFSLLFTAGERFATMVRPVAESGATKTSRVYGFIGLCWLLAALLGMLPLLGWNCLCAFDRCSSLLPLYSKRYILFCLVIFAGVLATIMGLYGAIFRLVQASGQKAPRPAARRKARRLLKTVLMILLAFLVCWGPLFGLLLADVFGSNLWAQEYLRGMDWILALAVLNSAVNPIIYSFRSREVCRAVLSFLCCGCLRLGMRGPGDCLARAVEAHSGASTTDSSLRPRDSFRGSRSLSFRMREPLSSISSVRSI
PGE2 EP2 inh: inhibitors of human EP2 prostaglandin E2 receptor. P43116. C6 glioma cells expressing human EP2, cAMP TR-FRET; cells stimulated with saturating PGE2. inhibition, % at 25 µM. 260,000 tested, 0.52% active;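 active = percent inhibition above 40 after rounding to a whole number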;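 note: rat C6 glioma host cells with rolipram phosphodiesterase inhibitor present; the protocol text gives 20 µM as final concentration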
S1P4 agonist: agonists of human S1P4 receptor. S1P4-expressing cell line, agonist reporter assay. activation, % at 4.98 µM. 220,000 tested, 0.35% active. AID 1509; in the data active = activation above about 11%
EP2 mod: EP2 receptor (human) modulation; induction, % at 25 µM; EP2-expressing cells, cAMP HTRF FRET, PGE2 co-stimulation; 260,000 tested, 0.83% active; P43116; AID 940;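 active = compounds whose cAMP rise, as percent of the full-agonist control response, exceeds 60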;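 note: rat C6 glioma line stably carrying human EP2 under a CMV promoter; the protocol text gives 20 µM as final concentration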
S1P3 antagonist: antagonists of human S1P3 receptor; CHO S1P3 NFAT-BLA reporter, FRET fluorescence, antagonist mode; Q99500; 170,000 tested, 0.27% active; inhibition, % at 4.98 µM;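 active = inhibition above the plate cutoff, the mean inhibition of test wells on that plate plus 3 SD, cut at about 28% in these data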;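 note: cells challenged with S1P at its EC80 of 0.8 µM; blue over green emission ratio from cleaved BLA substrate after 4 h stimulation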
Each line names hits and unclear results; the compound was inactive in the other large screens; ! = a repeat was not active. Hits are enriched below; roughly 2% of the tested compounds scored in any of these assays.

N#CC(C#N)=C1C=CC=CN1/C(=C\c1ccco1)C(=O)c1ccc(-c2ccccc2)cc1	S1P4 antagonist 69
CC1CCC/C(=N\NC(=O)Nc2ccccc2)C1 (centres undefined)	none
CC[n+]1ccccc1/C=C/c1ccc(N(C)C)cc1	none
Cc1ccccc1CN(CCCn1ccnc1)Cc1ccc2c(c1)n(C)c(=O)n2C	none (no result: S1P4 antagonist, S1P4 agonist, S1P3 antagonist)
Cc1cc(C)c2cc(C#N)c(N3CCCC3)nc2c1	none
Cc1cc(C)c2c(c1)cc(C)c1nnc(SCC(=O)Nc3nc(C)c(C)s3)n12	none (no result: S1P4 antagonist, S1P4 agonist, S1P3 antagonist)
CCCCCOc1ccc(CSC(=N)N)cc1[N+](=O)[O-]	PGE2 EP2 inh 46 (no result: S1P3 antagonist)
C[C@H](CCC(=O)O)[C@H]1CC[C@H]2[C@@H]3CC[C@@H]4C[C@H](O)CC[C@]4(C)[C@H]3C[C@H](O)[C@]12C	none (no result: S1P4 antagonist, S1P4 agonist, EP2 mod, S1P3 antagonist)
CC1(C)CC(=O)C2=C(C1)Nc1ccccc1NC2c1cc(O)ccc1O (centres undefined)	PGE2 EP2 inh 47 (no result: S1P4 antagonist, S1P4 agonist, S1P3 antagonist)
Cc1ccc(NC(=S)N(Cc2ccco2)Cc2cc3ccc(C)c(C)c3[nH]c2=O)cc1	none (no result: S1P4 antagonist, S1P4 agonist, S1P3 antagonist)
C=C(C)CC(Nc1ccco1)c1ccccc1C (centres undefined)	EP2 mod 61 (no result: S1P4 antagonist, S1P4 agonist, S1P3 antagonist)
CCOC(=O)c1ccc(N2C(=O)C=CC2=O)cc1	PGE2 EP2 inh 111 (no result: S1P3 antagonist)
C=CCn1c(SCC(O)CO)nc2c1c(=O)n(C)c(=O)n2C (centres undefined)	none (no result: S1P4 antagonist, S1P4 agonist, S1P3 antagonist)
Cc1cc(C)c2nc(N3CCCCC3)c(C#N)cc2c1	EP2 mod 63 (no result: S1P4 antagonist, S1P4 agonist, S1P3 antagonist)
CCOC(=O)c1nnn(-c2nonc2-n2cccc2)c1CN1CCCCC1	EP2 mod 63
CN(C)/C=C/c1onc(-c2c(Cl)cccc2Cl)c1C#N	none
O=C(/C=C/c1ccccc1Cl)c1ccc(O)cc1	none
CCOC(=O)c1c(NC(=O)CN2CCOCC2)sc2c1CCCC2	EP2 mod 62
COc1ccc(-n2nc(C#N)c(Cl)cc2=O)cc1	S1P4 antagonist 30
Cc1cc(C)n(S(=O)(=O)c2ccc(C)c(C)c2C)n1	none
CCOc1ccccc1NC(=O)CSc1nc(C2CC2)nc2sc(C)c(C)c12	EP2 mod 61 (no result: S1P4 antagonist, S1P4 agonist, S1P3 antagonist)
Cc1ccc(N/C(N)=N/c2nc3c(c(=O)[nH]2)CCCC3)c(C)c1	none (no result: S1P3 antagonist)
N#Cc1c(NC(=O)COc2ccc(Cl)cc2Cl)sc2c1CCC2	none (no result: S1P4 antagonist, S1P4 agonist, S1P3 antagonist)
COCC(=O)Nc1nnc(C(F)(F)F)s1	none (no result: S1P4 antagonist, S1P4 agonist, S1P3 antagonist)
O=[N+]([O-])c1ccc(N2CCOCC2)cc1O	none
CCCC(=O)Nc1nnc(-c2ccccc2F)s1	none (no result: S1P4 antagonist, S1P4 agonist, S1P3 antagonist)
CCOc1ccc(NC(=O)Cn2sc3nc(C)cc(C)c3c2=O)cc1	PGE2 EP2 inh 122
COc1ccccc1NC(=O)CSc1nc2cc(C)cc(C)c2cc1C#N	none (no result: S1P4 antagonist, S1P4 agonist, S1P3 antagonist)
Nc1sc2c(c1C(=O)c1ccc(Br)cc1)CCC2	EP2 mod 78 (no result: S1P4 antagonist, S1P4 agonist, S1P3 antagonist)
Cc1sc(N)c(C(=O)c2ccc(Br)cc2)c1C	EP2 mod 71 (no result: S1P4 antagonist, S1P4 agonist, S1P3 antagonist)
COc1ccc(Cl)cc1NC(=O)Cn1nc(-c2cc(C)oc2C)cc(N)c1=O	none (no result: S1P4 antagonist, S1P4 agonist, S1P3 antagonist)
Cc1ccccc1/C=C\c1nc2ccccc2c(=O)n1Cc1ccccc1	EP2 mod 63
CCOC(=O)c1c(C)nc2sc3c(c2c1-c1ccc(OC)cc1)NC(c1ccccc1)NC3=O (centres undefined)	none (no result: S1P3 antagonist)
O=C(O)c1ccc(CSc2nnc(-c3ccccc3)n2-c2ccccc2)cc1	none
O=C1C(Cl)=C(Sc2nnc3c4ccccc4c4ccccc4c3n2)C(=O)c2ccccc21	PGE2 EP2 inh 58 (no result: S1P4 antagonist, S1P4 agonist, S1P3 antagonist)
CCC(c1nnnn1Cc1ccco1)N(Cc1ccc(OC)cc1)Cc1cc2cccc(C)c2[nH]c1=O (centres undefined)	none (no result: S1P4 antagonist, S1P4 agonist, S1P3 antagonist)
O=C(Nc1ccc(F)cc1F)NC1CC1	none
Cc1ccc(NC(=O)c2cccc(C(=O)OC(C)C)n2)c(Br)c1	EP2 mod 62
N#Cc1cn(Cc2ccc(Cl)cc2)c2ccccc12	EP2 mod 67 (no result: S1P4 antagonist, S1P4 agonist, S1P3 antagonist)
O=C1c2ccccc2C(=O)N1C1(C(=O)NC2(C(=O)O)CCCC2)CCCC1	PGE2 EP2 inh 42 (no result: S1P4 antagonist, S1P4 agonist, S1P3 antagonist)
O=c1c2ccccc2nc(-c2ccc(Br)cc2)n1Cc1ccccc1	EP2 mod 63 (no result: S1P3 antagonist)
Cc1cc2cc3c(cc2nc1SCC(=O)N1CCc2ccccc2C1)OCO3	none (no result: S1P4 antagonist, S1P4 agonist, S1P3 antagonist)
O=C1c2ccccc2C(=O)c2c(Nc3ccc4c5c(cccc35)C(=O)c3ccccc3-4)cccc21	PGE2 EP2 inh 43 (no result: S1P4 antagonist, S1P4 agonist, S1P3 antagonist)
